# Source: PubChem BioAssay (National Center for Advancing Translational Sciences (NCATS))
# ELG1 DNA repair = qHTS screen for small molecules that inhibit ELG1-dependent DNA repair in human embryonic kidney (HEK293T) cells expressing luciferase-tagged ELG1; HEK293T ELG1-luciferase reporter, luminescence, 16 h; DNA damage induced by 5-fluorouridine; Potency, µM (titrated, usually from 46.1 µM), inactives show top-dose activity change, negative = inhibition, hits mostly inhibitors; 330,000 compounds, 2.3% hits; AID 504467, 2011; further: potency means the concentration at half of the fitted maximal effect; on the % scale 0 is the no-effect control and ±100 the full control effect; nearly all actives have a fitted effect of over 55% in size
#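 Reporter activity after DNA damage by 5-fluorouridine is monitored. Compound-treated cells incubate 16 hr at 37 °C, then ONE-Glo is added for 30 min before luminescence reading.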
# RORgamma inh = qHTS for inhibitors of ROR gamma transcriptional activity | Potency, µM (titrated, usually from 53.6 µM), for inactives: at the highest dose activity change, negative = inhibition, actives largely listed as inhibitors | Nuclear receptor ROR-gamma (Mus musculus), P51450 | Drosophila S2 Gal4-RORgamma UAS-luciferase reporter, 20 h | 310,000 compounds, 5.4% hits; further: potency means the concentration at half of the fitted maximal effect; on the % scale 0 is the no-effect control and ±100 the full control effect; nearly all actives have a fitted effect of over 60% in size
# Target sequence (P51450 whole entry, looked up, the tested form may be a part): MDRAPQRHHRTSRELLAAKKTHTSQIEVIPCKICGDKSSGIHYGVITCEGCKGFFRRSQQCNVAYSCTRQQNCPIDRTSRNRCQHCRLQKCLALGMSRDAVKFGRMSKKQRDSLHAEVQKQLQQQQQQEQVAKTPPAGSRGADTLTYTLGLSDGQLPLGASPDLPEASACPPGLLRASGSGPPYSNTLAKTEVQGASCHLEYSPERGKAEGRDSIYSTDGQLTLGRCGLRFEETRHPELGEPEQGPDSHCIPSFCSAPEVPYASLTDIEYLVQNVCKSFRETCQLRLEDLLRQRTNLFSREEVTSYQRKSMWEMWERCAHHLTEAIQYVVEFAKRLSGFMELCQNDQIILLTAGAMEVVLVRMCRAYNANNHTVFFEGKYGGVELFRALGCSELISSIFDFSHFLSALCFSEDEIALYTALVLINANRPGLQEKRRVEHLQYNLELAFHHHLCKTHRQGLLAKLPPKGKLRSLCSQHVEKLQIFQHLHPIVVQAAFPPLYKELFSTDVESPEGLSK
#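 Drosophila S2 cells stably expressing Gal4-DBD/mouse RORγ fusion under metallothionein promoter plus UAS-luciferase; compound 1 h, then 700 uM CuSO4 induction for 20 h at ambient temperature; inhibition read as reduced luminescence.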
# p53 reactivator = qHTS assay for re-activators of p53 using a Luc reporter. H1299 p53-A138V BP100-luciferase reporter, luminescence, 24 h. Potency, µM (top dose mostly 92.2 µM), for the others: at the highest dose activity change, positive = activation, most hits filed as activators. AID 504706, 2011. 320,000 compounds, 0.063% hits; further: potency means the concentration at half of the fitted maximal effect; % of control where 0% means no effect; nearly all actives have a fitted effect of over 45% in size
#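 p53-null H1299 cells stably carrying temperature-sensitive p53-A138V and a BP100-luciferase reporter were pinned with compounds (4-point, 1:5 series) and held 24 hrs at 37 deg C. Luminescence was read 10 min after detection reagent.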
# BRCA1 expr act = qHTS Assay to Identify Small Molecule Activators of BRCA1 Expression | AID 624202, 2012 | 380,000 compounds, 1.1% hits | Potency, µM (top dose mostly 46.1 µM), for inactives: top-dose activation, most hits filed as activators | MCF7-BRCA1-FFLuc reporter, luminescence, 48 h; response scale: scaled: vehicle 0%, 10 µM genistein 100%; further: potency means the concentration at half of the fitted maximal effect; nearly all actives have a fitted effect of over 80% in size
#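 MCF7-BRCA1-FFLuc, 2000 cells/well; 2 h attach, 37 °C/5% CO2; compound 48 h; luciferase substrate 15 min; luminescence end-point. Norm. to genistein 10 microM max activation and DMSO; concentration-response curves fitted.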
# VP16 counter = VP16 counterscreen qHTS for inhibitors of ROR gamma transcriptional activity. Drosophila S2 Gal4-VP16 UAS-luciferase, luminescence, 20 h. Potency, µM (titrated, usually from 53.6 µM), without a hit: top-dose activity, negative = inhibition, most hits filed as inhibitors. 310,000 compounds, 3.5% hits;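 further: Gal4-VP16 expression switched on by copper sulfate through the metallothionein promoter; potency means the concentration at half of the fitted maximal effect; on the % scale 0 is the no-effect control and ±100 the full control effect; nearly all actives have a fitted effect of over 50% in size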
# Giardia killer = Small Molecules that selectively kill Giardia lamblia: qHTS. activity change, % at 7.66 µM, hits read low. Giardia lamblia trophozoite viability. AID 540267, 2011. 340,000 compounds, 0.15% hits; in the data active means activity change below about -80%; inconclusive means between about -30% and that limit;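 further: parasites exposed to compound for two days anaerobically before the ATP read; on the % scale 0 is the no-effect control and ±100 the full control effect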
#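 Trophozoite viability was measured as ATP-dependent luminescence, read 15-30 min after reagent addition. Before that, parasites at 100 cells/well were exposed to compounds for 48 h, anaerobically, at 37 deg C.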
# Starred values were filed as active, the others as inactive; ? = inconclusive; . = no result given; [ ] = dose if it differs, or a comment. Hits are enriched below; roughly 7.6% of the tested compounds scored in any of these assays. Unless noted, the call rests on the fitted dose curve; in most records, active means well fitted curve in the direction sought with a large enough effect; inconclusive means small, poorly fitted or top-dose-only effect, or another doubt; inactive means no such curve, though single readings can be large; an effect the other way counts as inactive or inconclusive.
SMILES,ELG1 DNA repair,RORgamma inh,p53 reactivator,BRCA1 expr act,VP16 counter,Giardia killer
O=C(N/N=C/c1ccc(-c2ccc(S(=O)(=O)Nc3ncccn3)cc2)o1)c1cc2ccccc2cc1O,-8%,1%,5%,-27%,6%,1
CCN(CC(=O)NCc1ccc(Cl)cc1)C(=O)CCC(=O)c1ccc(F)cc1,-3%,.,-2%,4%,.,1
COc1ccc(C=C2c3ccccc3C(=O)c3ccccc32)c(OC)c1,23µM*,-21%,5%,.,-3%,.
O=C(Cn1ccc(C(F)(F)F)n1)Nc1ccc(S(=O)(=O)NCc2ccco2)cc1,-6%,14%,-2%,-7%,-5%,-5
CCNc1nc(NCC)nc(ON=C(C)C)n1,-16%,?,5%,.,-5%,.
CCn1c(=O)c(C(=O)NCc2ccc(OC)cc2)c(O)c2ccccc21,-9%,-12%,0%,-26%,?,4
Cc1cc(NC(=S)N(CCN2CCOCC2)Cc2ccccc2F)ccc1Cl,?,10µM*,2%,-39%,?,-9
Cc1csc(NC(=O)c2cc3c(s2)CCC3)n1,?,2µM*,.,?,8.9µM*,-19
N#Cc1ccc(NC(=O)c2cc(S(=O)(=O)N3CCOCC3)ccc2N2CCCC2)cc1,-2%,.,-4%,-17%,.,-24
Cc1ccc(-c2noc(CN(C(=O)CCCCCN3C(=O)c4ccccc4C3=O)C(C)C)n2)cc1,18µM*,48%,0%,-2%,-14%,12
Cc1nn(C)c(C(=O)NC(=S)Nc2ccccc2Br)c1Cl,0%,8.9µM*,?,37%,14µM*,5
CCOC(=O)c1ccc(N2CN(C3CCCCC3)CNC2=S)cc1,7%,-26%,5%,-3%,1%,-6
O=C(Nc1ccc(Cc2ccncc2)cc1)C1CCC(N2C(=O)C3C4C=CC(C4)C3C2=O)CC1 (configuration not stated),6.5µM*,-42%,3%,-51%,?,9
COc1ccc(Cl)cc1-n1nnc(-c2nsc(NC(=O)c3ccccc3Cl)n2)c1C,.,.,.,6%,.,.
CCOc1ccccc1NC(=O)c1nc[nH]c1C(=O)Nc1ccccc1OCC,-2%,2µM*,3%,-71%,4µM*,7
COc1cc2c(cc1OC)CN(c1nc(CN3CCOCC3)nc3sc4c(c13)CCC(C)C4)CC2 (configuration not stated),7.3µM*,11µM*,-11%,-40%,?,1
CCN(c1ccccc1)S(=O)(=O)c1ccc(Cl)c(NC(=O)COC(=O)c2cc(O)c3ccccc3c2O)c1,-7%,10µM*,-13%,.,13µM*,.
CCN(CC)c1ccc(/C=C/c2sc3ccccc3[n+]2CCCCI)cc1,.,.,.,-52%,.,.
CCCn1nnc(NC(=S)NC(=O)/C=C/c2ccc(Cl)cc2)n1,-1%,5µM*,-4%,-7%,-20%,5
CCc1cc(C(=O)NNC(=S)NCc2ccccc2)cs1,18%,14µM*,29%,10%,-16%,4
CC(C)C(=O)N1CCN(c2ccc(NC(=O)COc3ccccc3[N+](=O)[O-])cc2)CC1,9.2µM*,28%,-6%,-64%,-2%,9
CC1CCC(NC(=O)c2cnccn2)CC1 (configuration not stated),11%,26%,16%,29%,9%,-12
COc1ccc(-n2c(=S)[nH]c3cc(C(=O)Nc4ccccc4OC)ccc3c2=O)cc1,12%,1.6µM*,3%,.,?,.
CC1CCN(c2nc3c(c(=O)n(C)c(=O)n3C)n2CCSc2nc3ccccc3s2)CC1,23µM*,-42%,-7%,-2%,2%,0
Cc1cc2nc(C)n(CCCN)c2cc1C,11%,-1%,-6%,4%[1.84 µM],4%,3
SMILES,ELG1 DNA repair,RORgamma inh,p53 reactivator,BRCA1 expr act,VP16 counter,Giardia killer
CSc1ccc(/C=N/N2CCN(Cc3ccc(Cl)cc3)CC2)cc1,?,28%,-1%,7%,-11%,-7
Cc1ccc(CS(=O)Cc2ccc(C(=O)NCc3ccc(OC(C)C)cc3)o2)cc1 (configuration not stated),7.3µM*,12%,-4%,14%,5%,-6
COc1ccc(-c2csc3ncnc(N4CCN(c5ccccc5OC)CC4)c23)cc1,13µM*,25%,-4%,-61%,-8%,-6
Cc1ccc(NC(=O)c2nc(S(=O)(=O)Cc3ccccc3C)ncc2Cl)cc1C,?,?,-35%,-29%,5µM*,?
COC(=O)c1cccc(-c2noc(-c3ccccc3F)n2)c1,?,.,?,-34%,.,-3
CCC1(c2ccccc2)NC(=S)N(c2ccc(C)c(C)c2)N1 (configuration not stated),?,2.8µM*,17%,-19%,?,-3
COc1cc(C(=O)NC(=S)Nc2ccccc2N2CCOCC2)cc(OC)c1OC,-4%,-16%,-6%,-42%,-13%,21
CCOc1ccc(-c2nnc(-c3cccs3)o2)cc1,?,11µM*,22%,-4%,?,-2
Cc1ccccc1C(=O)N1CCN(CCNC(=O)C(=O)Nc2ccc(Br)cc2)CC1,21µM*,20%,-5%,-24%,-3%,-21
Cc1ccccc1N=C1NC(=O)/C(=C/c2cccnc2)S1,21µM*,-22%,-6%,-8%,-5%,?
COc1cc(C(=O)N/N=C(\c2ccccc2)c2ccccn2)cc(OC)c1OC,?,1.3µM*,?,-64%,1.3µM*,-4
CCCOc1ccc(-c2cc(C(=O)NCC3CCCO3)c3ccccc3n2)cc1 (configuration not stated),?,26%,4%,29%,-8%,-11
CC[C@]12c3[nH]c4cc(-c5ccco5)ccc4c3CCN1C(=O)[C@@H](CC(=O)NCCCn1ccnc1)C[C@@H]2C(=O)N1CCN(C(=O)C2CC2)CC1,15%,.,2%,12%,.,14
COCCCNC(=O)CNC(=S)N(Cc1ccc(F)cc1)C1CCCCC1,-16%,-11%,-23%,-18%,0%,-20
CC1=NN(C(=O)CSCc2ccccc2)C(O)(c2ccc(F)cc2)C1 (configuration not stated),-20%,7.1µM*,-10%,-17%,?,-25
COc1ccc(C(=O)NC2CCCc3c2cnn3-c2ccc(C)c(C)c2)c(OC)c1OC (configuration not stated),18µM*,?,-5%,-25%,-26%,23
c1ccn2cc(CSc3nnc4ccccn34)nc2c1,?,-37%,?,?,?,4
CC1(C)CCc2cc(S(=O)(=O)N3CCN(S(=O)(=O)c4c(F)cccc4F)CC3)ccc2O1,?,.,?,7.9µM*,.,3
N#Cc1cccc(NC(=O)c2cc(C3CCCCN3C(=O)C3CC3)on2)c1 (configuration not stated),.,.,.,-20%,.,.
O=C(NN=C1CCCC1)c1cc(-c2ccc(F)cc2)nc2ccccc12,?,?,5%,-29%,1%,16
